# Screens (PubChem)
# AmpC inh detg: qHTS Inhibitors of AmpC Beta-Lactamase (assay with detergent) | AmpC hydrolysis of nitrocefin, absorbance 480 nm, 0.01% Triton | P00811 | Potency, µM (titrated, usually from 114 µM), inactives show top-dose activity change, negative = inhibition, usual class: inhibitors | actives 0.041% (n = 370,000);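 also: 0% = no-compound wells and -100% = no-enzyme wells; nearly all actives have a fitted effect of over 25% in size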
# Target sequence (P00811 whole entry, looked up): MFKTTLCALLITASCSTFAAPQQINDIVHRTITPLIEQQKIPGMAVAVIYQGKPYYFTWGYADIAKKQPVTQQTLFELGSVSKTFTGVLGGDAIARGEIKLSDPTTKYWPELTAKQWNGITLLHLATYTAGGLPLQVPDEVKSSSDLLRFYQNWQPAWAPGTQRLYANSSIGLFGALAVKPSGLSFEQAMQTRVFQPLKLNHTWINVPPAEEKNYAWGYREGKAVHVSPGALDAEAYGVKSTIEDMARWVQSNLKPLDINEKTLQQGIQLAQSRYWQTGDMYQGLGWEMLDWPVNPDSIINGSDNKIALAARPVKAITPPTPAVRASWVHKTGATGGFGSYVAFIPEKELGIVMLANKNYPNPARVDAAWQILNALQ
#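 20 mM phosphate pH 7.0 + 0.01% (detergent screen) or 0.0001% Triton X-100; 5.3 nM AmpC reagent; cpd preinc 15 min RT; nitrocefin (800 uM stock) to start; A480 q20 s × 4 min; Activity was normalised to no-enzyme and no-compound control wells.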
# FBPA Giardia inh: qHTS Assay for Inhibitors of Fructose-1,6-bisphosphate Aldolase from Giardia Lamblia; purified Giardia FBPA; actives 0.71% (n = 290,000); Potency, µM (doses to about 59.6 µM), inactives show at the highest dose activity, negative = inhibition, usual class: inhibitors; also: % is scaled to controls: 0 for no effect and ±100 for the full control effect; nearly all actives have a fitted effect of over 55% in size
#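 Giardia FBPA (40 nM reagent) was preincubated 10 min at RT with compound (up to 57.5 uM final), then substrate plus GAPDH/TPI/NAD/arsenate coupling system with diaphorase/resazurin was added; resorufin fluorescence (525/598 nm) was read after 20 min.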
# AmpC inh no detg: qHTS Inhibitors of AmpC Beta-Lactamase (assay without detergent); AmpC nitrocefin hydrolysis, absorbance 480 nm, 0.0001% Triton; AID 485341, 2010; actives 0.52% (n = 330,000); Potency, µM (top dose mostly 57.1 µM), for inactives: at the top dose activity change, negative = inhibition, actives largely listed as inhibitors; P00811;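 also: plate controls were no compound for no effect and no enzyme for full effect; nearly all actives have a fitted effect of over 20% in size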
#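 20 mM phosphate pH 7.0 + 0.01% (detergent screen) or 0.0001% Triton X-100; 5.3 nM AmpC reagent; cpd preinc 15 min RT; nitrocefin (800 uM stock) to start; A480 q20 s × 4 min; Activity was normalised to no-enzyme and no-compound control wells.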
# SARS PLpro yeast: qHTS of Yeast-based Assay for SARS-CoV PLP; S. cerevisiae expressing SARS-CoV PLpro, growth rescue; Potency, µM (series often up to 32.9 µM), inactives show at the top dose activity, positive = growth rescue, actives largely listed as activators; actives 0.19% (n = 330,000); AID 485353, 2010; calls by dose curve; also: 0% is about no effect; nearly all actives have a fitted effect of over 55% in size
# Starred values were filed as active, the others as inactive; ? = inconclusive; / = not tested or not shown; [ ] = remark or other dose. Rows were chosen to be rich in hits. Some 1.1% of all compounds tested hit in one or more screens of this group. Unless noted, calls follow the shape of the dose curve; as a rule, active = well fitted curve in the direction sought with a large enough effect; inconclusive = small, poorly fitted or top-dose-only effect, or another doubt; inactive = no such curve, though single readings can be large; an effect the other way counts as inactive or inconclusive. Potency is read from the fitted curve at half-maximal effect.
SMILES,AmpC inh detg,FBPA Giardia inh,AmpC inh no detg,SARS PLpro yeast
CN(C)C(CNC(=O)c1cc(-c2ccco2)nc2ccccc12)c1ccccc1 (configuration not stated),/,/,-19%,10µM*
Cn1c(C(=O)NCCCN2CCCCCC2)cc2c(=O)n(C)c3ccccc3c21,?,-6%,11µM*,-3%
O=C(CCCOc1ccc(Cl)cc1Cl)N/N=C/c1ccccc1,-4%,?,-3%,-26%
NC(=O)c1ccsc1NC(=O)c1nc(-c2ccccc2)n(-c2ccccc2)n1,-8%,-11%,4µM*,0%
Cc1c(Cl)c([N+](=O)[O-])nn1CC(=O)N1CCCc2ccccc21,-11%,0%,-24%,6%
COc1ccc(N2CCN(c3oc(/C=C/c4ccccc4OC)nc3C#N)CC2)cc1,-8%,/,/,/
C=CCNC(=S)Nc1cccc2ccccc12,7%,16µM*,-14%,5%
COc1ccc(NCC(=O)N/N=C/c2c(C)nn(Cc3ccccc3)c2Cl)cc1,?,?,1%,-5%
COc1cccc(NC(=O)Nc2nnc(CC(=O)Nc3ccccc3)s2)c1,-6%,-4%,11µM*,0%
COc1ccc(C2CC(c3ccccc3)Oc3cc(C)c(Cl)c(C)c32)cc1 (configuration not stated),/,-2%,/,/
COC(=O)c1ccc(-c2csc(NC(=O)c3ccc(S(=O)(=O)N4CCc5ccccc5C4)cc3)n2)cc1,3%,12%,-32%,22%
COc1ccc(C(=O)Nc2oc(-c3ccccc3)c(-c3ccccc3)c2C#N)cc1,-6%,0%,8.9µM*,3%
O=C(CCN1C(=O)S/C(=C\c2cccs2)C1=O)NC1=NCCS1,-3%,3%,22µM*,-21%
C=C(C)Cn1c(C)cc(C)c(S(=O)(=O)c2ccc(C)cc2)c1=O,5%,-13%,-3%,-2%
O=C(COC(=O)c1cc([N+](=O)[O-])ccc1NCCO)Nc1cccc(S(=O)(=O)N2CCCC2)c1,?,/,32µM*,3%
COc1ccc(/C=C2\SC(=S)N(CCCC(=O)NNC(=O)c3ccccc3O)C2=O)cc1,-3%,12%,-36%,2%
Cc1cc(C)c(S(=O)(=O)/N=C2/C=C(SCC(=O)O)C(=O)c3ccccc32)cc1C,1%,16µM*,16µM*,-15%
CCC(Cn1nnc2ccccc2c1=O)NC(=O)Nc1ccc(C)c(C)c1 (configuration not stated),-2%,/,/,/
CCOc1ccccc1NC(=O)CSC1=C(C#N)C(c2ccco2)C(C(=O)Nc2nc3ccccc3s2)=C(C)N1 (configuration not stated),1%,-1%,5µM*,8%
Fc1cccc(/C=N/Nc2cc(N3CCOCC3)ncn2)c1,-3%,-3%,-16%,2.8µM*
CCCn1c(C(C)NC(=O)c2ccccc2)n[nH]c1=S (configuration not stated),-3%,19%,2%,0%
COc1ccccc1COCC(O)CNCC1(N2CCCCC2)CCCCC1 (configuration not stated),0%,-1%,0.14µM*,-3%
CC1=C(c2ccc(C)cc2)S(=O)(=O)N(Cc2ccc(C(=O)NCc3cccc(C)c3)cc2)C1=O,22%,/,/,/
O=[N+]([O-])c1ccc(O)c(C(C#Cc2ccccc2)N2CCOCC2)c1 (configuration not stated),-3%,9%,8.9µM*,-8%
CC1(OC(=O)CCc2ccccc2)C(=O)C=C2C=C(c3ccsc3)OC=C2C1=O (configuration not stated),-1%,-2%,28µM*,1%
SMILES,AmpC inh detg,FBPA Giardia inh,AmpC inh no detg,SARS PLpro yeast
COc1ccc2c(c1)OC[C@H]1[C@H]2N2C(=O)CN(Cc3ccc(F)cc3)C(=O)[C@@]2(C)[C@H]1c1ccccc1,-5%,/,37%,0%
Cc1onc(-c2ccccc2)c1C(=O)NC(=S)NNC(=O)c1cccnc1,-6%,?,-18%,5%
COc1ccc(C(=O)Nc2ccncc2)cc1[N+](=O)[O-],8%,4%,-26%,4%
CC(C)CCCC(C)CCCC(C)CCCC(C)C(=O)O (configuration not stated),/,23%,/,/
COc1cccc(CNC(=O)c2ccc3c(c2)sc2nc(-c4ccccc4)cn23)c1OC,21%,/,/,/
CC(C(=O)Nc1ccccc1)c1ccc(-c2ccccc2)c(F)c1 (configuration not stated),?,0%,11µM*,4%
Cc1cc(Cl)c(S(=O)(=O)Nc2ccon2)cc1OCC(=O)NC1CCCCC1,-1%,5%,0.22µM*,0%
